What follows are sequences tested against POU1 (OCT1 POU domain) (human, UniProt P14859 260-458) (assay: EMSA-SELEX-seq; no BOB1; 20 mM Tris-HCl pH 7.6, 140 mM NaCl, 10% glycerol, 0.5 mM EDTA, 0.05% Triton X-100, 0.1 mg/mL BSA, 0.1 mg/mL poly(dI-dC), 5 mM DTT, room temperature, 20 min; high values mean tight binding). Details: protein: recombinant; dsDNA, one strand shown.
Summary of the method: (§1)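 Tagged POU-domain proteins were expressed in E. coli BL21, purified under denaturing conditions and renatured. Then 30 ng was mixed with 300 ng of a PCR-amplified double-stranded random 35-nt library, with or without 28 ng coactivator protein, in 20 μL Tris–HCl pH 7.6 binding buffer for 20 min at RT. Complex bands were cut from native 6% PAGE, eluted and PCR-amplified over four rounds, then Illumina-sequenced. Binding preference is the percentage of sequenced 8-mers matching a motif pattern.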

POU1 (OCT1 POU domain), sequence (P14859 260-458): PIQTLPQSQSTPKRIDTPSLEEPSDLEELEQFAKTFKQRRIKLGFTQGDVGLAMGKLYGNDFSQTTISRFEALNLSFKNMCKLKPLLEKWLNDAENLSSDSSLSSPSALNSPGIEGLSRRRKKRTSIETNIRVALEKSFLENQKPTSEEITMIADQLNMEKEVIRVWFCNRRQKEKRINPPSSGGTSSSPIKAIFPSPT

Sequence | binding signal
AGCCAAAG | 0.0286 % of ANNNNAAN 8-mers
ATGCTAAA | 0.273 % of ANNNNAAN 8-mers
AGCGCAAT | 0.0278 % of ANNNNAAN 8-mers
ATATCAAA | 0.0877 % of ANNNNAAN 8-mers
ATCACAAC | 0.0194 % of ANNNNAAN 8-mers
ATATTAAT | 0.424 % of ANNNNAAN 8-mers
AATCTAAT | 0.116 % of ANNNNAAN 8-mers
AATCTAAA | 0.107 % of ANNNNAAN 8-mers
ATCTCAAG | 0.0313 % of ANNNNAAN 8-mers
AGTGCAAA | 0.0873 % of ANNNNAAN 8-mers
ACTCCAAA | 0.0259 % of ANNNNAAN 8-mers
AAGCCAAA | 0.0305 % of ANNNNAAN 8-mers
ATTTTAAA | 0.198 % of ANNNNAAN 8-mers
ACTAGAAC | 0.016 % of ANNNNAAN 8-mers
AGCTCAAG | 0.0183 % of ANNNNAAN 8-mers
AGGTTAAG | 0.0522 % of ANNNNAAN 8-mers
AGTCCAAC | 0.0114 % of ANNNNAAN 8-mers
AGCTGAAG | 0.0187 % of ANNNNAAN 8-mers
ACGTGAAT | 0.0732 % of ANNNNAAN 8-mers
AACCGAAA | 0.0271 % of ANNNNAAN 8-mers

Sequence | binding signal
ACATGAAA | 0.0671 % of ANNNNAAN 8-mers
AGACAAAG | 0.0404 % of ANNNNAAN 8-mers
AATACAAC | 0.0412 % of ANNNNAAN 8-mers
ACTCTAAT | 0.0488 % of ANNNNAAN 8-mers
AAAAAAAG | 0.0923 % of ANNNNAAN 8-mers
ATTCTAAG | 0.0747 % of ANNNNAAN 8-mers
ATGATAAG | 0.0843 % of ANNNNAAN 8-mers
AGTAAAAG | 0.061 % of ANNNNAAN 8-mers
AATTAAAC | 0.14 % of ANNNNAAN 8-mers
AACATAAG | 0.0694 % of ANNNNAAN 8-mers
ATTTTAAG | 0.108 % of ANNNNAAN 8-mers
AGAAAAAC | 0.04 % of ANNNNAAN 8-mers
AGTTGAAA | 0.0477 % of ANNNNAAN 8-mers
ACGAAAAT | 0.106 % of ANNNNAAN 8-mers
AGAATAAC | 0.0534 % of ANNNNAAN 8-mers
AGCGGAAT | 0.0622 % of ANNNNAAN 8-mers
ACCGGAAC | 0.0137 % of ANNNNAAN 8-mers
ACAAGAAA | 0.0366 % of ANNNNAAN 8-mers
AGATTAAG | 0.0656 % of ANNNNAAN 8-mers

Each sequence was assayed against T1, POU2 (OCT2 POU domain) (human, UniProt P09086 175-386) in the same assay as above. Details: protein: recombinant; dsDNA, one strand shown.
T1 sequence: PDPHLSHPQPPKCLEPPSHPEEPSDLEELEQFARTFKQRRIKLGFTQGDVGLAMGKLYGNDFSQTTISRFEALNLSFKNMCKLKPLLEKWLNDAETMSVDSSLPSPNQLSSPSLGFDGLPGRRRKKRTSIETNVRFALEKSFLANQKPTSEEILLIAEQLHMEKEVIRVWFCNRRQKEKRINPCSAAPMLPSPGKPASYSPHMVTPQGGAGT
Summary of the method: as §1

Sequence | binding signal
AGCCAAAG | 0.0219 % of ANNNNAAN 8-mers
ATGCTAAA | 0.293 % of ANNNNAAN 8-mers
AGCGCAAT | 0.0368 % of ANNNNAAN 8-mers
ATATCAAA | 0.0806 % of ANNNNAAN 8-mers
ATCACAAC | 0.0242 % of ANNNNAAN 8-mers
ATATTAAT | 0.558 % of ANNNNAAN 8-mers
AATCTAAT | 0.143 % of ANNNNAAN 8-mers
AATCTAAA | 0.129 % of ANNNNAAN 8-mers
ATCTCAAG | 0.0368 % of ANNNNAAN 8-mers
AGTGCAAA | 0.0593 % of ANNNNAAN 8-mers
ACTCCAAA | 0.0219 % of ANNNNAAN 8-mers
AAGCCAAA | 0.0414 % of ANNNNAAN 8-mers
ATTTTAAA | 0.204 % of ANNNNAAN 8-mers
ACTAGAAC | 0.0207 % of ANNNNAAN 8-mers
AGCTCAAG | 0.0173 % of ANNNNAAN 8-mers
AGGTTAAG | 0.0639 % of ANNNNAAN 8-mers
AGTCCAAC | 0.0167 % of ANNNNAAN 8-mers
AGCTGAAG | 0.0265 % of ANNNNAAN 8-mers
ACGTGAAT | 0.107 % of ANNNNAAN 8-mers
AACCGAAA | 0.0293 % of ANNNNAAN 8-mers

Sequence | binding signal
ACATGAAA | 0.0708 % of ANNNNAAN 8-mers
AGACAAAG | 0.0374 % of ANNNNAAN 8-mers
AATACAAC | 0.0403 % of ANNNNAAN 8-mers
ACTCTAAT | 0.0604 % of ANNNNAAN 8-mers
AAAAAAAG | 0.0938 % of ANNNNAAN 8-mers
ATTCTAAG | 0.0857 % of ANNNNAAN 8-mers
ATGATAAG | 0.0984 % of ANNNNAAN 8-mers
AGTAAAAG | 0.0662 % of ANNNNAAN 8-mers
AATTAAAC | 0.194 % of ANNNNAAN 8-mers
AACATAAG | 0.0731 % of ANNNNAAN 8-mers
ATTTTAAG | 0.131 % of ANNNNAAN 8-mers
AGAAAAAC | 0.0368 % of ANNNNAAN 8-mers
AGTTGAAA | 0.0489 % of ANNNNAAN 8-mers
ACGAAAAT | 0.0949 % of ANNNNAAN 8-mers
AGAATAAC | 0.0673 % of ANNNNAAN 8-mers
AGCGGAAT | 0.0725 % of ANNNNAAN 8-mers
ACCGGAAC | 0.0138 % of ANNNNAAN 8-mers
ACAAGAAA | 0.0437 % of ANNNNAAN 8-mers
AGATTAAG | 0.088 % of ANNNNAAN 8-mers

From paper PMC10812921, “Transcriptional Coactivator BOB1 (OBF1, OCA-B) Modulates the Specificity of DNA Recognition by the POU-Domain Factors OCT1 and OCT2 in a Monomeric Configuration”
